# Test results published in paper PMC4336329 (PLoS ONE, 2015).
# Screen size: about 310,000 compounds; about 14,000 (4.5%) showed an effect of 50% or more. Effects have a minus sign here. The entries come from a sample that favours strong results as a whole.
# Molecular target: human ether-à-go-go-related gene (hERG) potassium channel (human, UniProt Q12809)
# Assay: primary screen, population patch clamp on CHO cells stably expressing hERG; higher = less effect of the substance
# 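Further: peak tail current of the secondary pulse compared with the same well before compound.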
# Sequence of human ether-à-go-go-related gene (hERG) potassium channel (Q12809 whole entry, looked up): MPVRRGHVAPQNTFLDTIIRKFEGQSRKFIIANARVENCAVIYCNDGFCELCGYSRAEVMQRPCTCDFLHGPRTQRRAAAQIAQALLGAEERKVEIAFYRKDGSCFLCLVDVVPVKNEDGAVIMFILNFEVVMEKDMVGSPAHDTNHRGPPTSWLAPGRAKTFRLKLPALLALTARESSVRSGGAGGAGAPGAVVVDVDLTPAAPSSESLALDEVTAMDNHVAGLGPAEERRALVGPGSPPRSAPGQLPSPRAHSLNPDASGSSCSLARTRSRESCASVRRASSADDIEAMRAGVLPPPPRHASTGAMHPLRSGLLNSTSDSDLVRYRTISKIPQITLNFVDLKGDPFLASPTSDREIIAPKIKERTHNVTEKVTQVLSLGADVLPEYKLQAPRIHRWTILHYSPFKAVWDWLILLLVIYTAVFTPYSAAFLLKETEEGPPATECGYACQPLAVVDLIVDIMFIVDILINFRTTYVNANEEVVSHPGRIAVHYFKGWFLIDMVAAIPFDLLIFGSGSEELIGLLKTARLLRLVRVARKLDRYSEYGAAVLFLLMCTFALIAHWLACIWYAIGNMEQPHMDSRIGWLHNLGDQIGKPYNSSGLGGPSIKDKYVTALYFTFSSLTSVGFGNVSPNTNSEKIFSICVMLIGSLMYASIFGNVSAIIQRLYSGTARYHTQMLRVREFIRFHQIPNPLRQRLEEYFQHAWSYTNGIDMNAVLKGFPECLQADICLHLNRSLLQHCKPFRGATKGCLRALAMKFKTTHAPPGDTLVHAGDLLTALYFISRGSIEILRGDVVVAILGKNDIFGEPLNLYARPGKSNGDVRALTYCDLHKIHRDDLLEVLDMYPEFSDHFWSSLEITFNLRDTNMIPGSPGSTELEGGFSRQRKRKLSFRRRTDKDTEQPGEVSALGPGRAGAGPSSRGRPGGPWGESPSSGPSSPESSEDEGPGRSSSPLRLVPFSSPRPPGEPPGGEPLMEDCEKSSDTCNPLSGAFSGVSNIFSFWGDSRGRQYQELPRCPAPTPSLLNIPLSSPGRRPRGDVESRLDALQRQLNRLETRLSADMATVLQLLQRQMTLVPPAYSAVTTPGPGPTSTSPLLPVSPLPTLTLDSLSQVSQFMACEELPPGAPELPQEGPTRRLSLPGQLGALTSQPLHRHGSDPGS
row,SMILES,"hERG current change (%, negative = inhibition) at 10uM"
1,COc1cc(OC)c2c(C)cc(=O)oc2c1C(CCN1CCN(c2ccccc2)CC1)c1ccc2c(c1)OCO2 (centres unmarked),-11.1%
2,CN(C)C=O.CN(C)c1ccc(/C=C/c2nc3ccccc3c(=O)n2-c2ccc(C(=O)O)cc2)cc1,19.8%
3,CN(CC(=O)Nc1ccccc1Br)C(=O)CN1CCN(Cc2ccc(Cl)cc2)CC1,-66.9%
4,Cc1cccc(-n2cc(-c3ccc([N+](=O)[O-])cc3)[nH]c2=S)c1,-2.96%
5,c1ccc(-c2csc3ncnc(N4CCN(Cc5ccc6c(c5)OCO6)CC4)c23)cc1,-57.6%
6,Cc1ccccc1NC(=O)CN1C(=O)NC(C)(CCc2ccccc2)C1=O (centres unmarked),22.2%
7,COc1ccccc1-c1cc(C(=O)N/N=C\c2cnn(C)c2C)c2ccccc2n1,-3.85%
8,Cc1ccc(-c2cc(C(=O)OCC(=O)N(C)C3CCS(=O)(=O)C3)c3ccccc3n2)o1 (centres unmarked),-19.1%
9,COc1ccccc1N1CCN(C2CCN(C(=O)COc3ccccc3)CC2)CC1,-25.4%
10,COc1ccc(C(=O)N2CCC(C(=O)Nc3ccc4c(c3)OCCO4)CC2)cc1,-44.2%
11,Cc1cc(=O)[nH]c(N/N=C/c2c(C)oc3ccccc23)n1,-0.943%
12,NC(=O)c1noc(C(=O)N(CC(=O)NC2CCCC2)Cc2ccc3c(c2)OCO3)c1N,-7.94%
13,CCN(CC)S(=O)(=O)c1ccc2c(c1)nc(CCC(=O)OCC(=O)Nc1c(F)cccc1F)n2C,-34.6%
14,CCOC(=O)N1CCN(C(=O)c2cc3c(s2)-c2c(C)cccc2OC3)CC1,-15.5%
15,CCOc1cc(CNCCO)cc(Br)c1OCc1ccc(Cl)cc1.Cl,-16.5%
16,COC(=O)N1N=C(c2ccc(Br)cc2)CC1(O)C(F)(F)F (centres unmarked),-1.71%
17,CC(C)Nc1nnc(SCC(=O)N2CCN(C(=O)c3ccco3)CC2)s1,-2.72%
18,O=C(COc1ccc2cc(Br)ccc2c1)N1CCCC1,-50.1%
19,Cn1ccnc1SCC(=O)Nc1nc2c(F)c(F)c(F)cc2s1,11.3%
20,COc1ccc2c(CC(=O)Nc3ncc(C)s3)coc2c1,5.72%
21,COc1ccc(C(=O)NCCS(=O)(=O)NCCc2ccccc2)cc1,-13.2%
22,CCCCCCCNC(=O)C1(CC2CC(c3cccc(Br)c3)=NO2)CCN(C(=O)C2(C)CC2)CC1 (centres unmarked),-26%
23,CC(C)N(CCNC(=O)c1ccc(CS(=O)(=O)c2c(Cl)cccc2Cl)o1)Cc1ccccc1,-70.6%
24,COc1ccc(CNCCC(c2ccccc2)c2ccc3c(c2)OCO3)cc1.Cl (centres unmarked),-75%

row,SMILES,"hERG current change (%, negative = inhibition) at 10uM"
1,O=C(NC(=S)Nc1ccc(CN2CCOCC2)cc1)c1ccc2c(c1)OCCO2,-13.9%
2,O=C(NCC(=O)N1CCN(S(=O)(=O)/C=C/c2ccccc2)CC1)c1ccc(Cl)cc1,-23.1%
3,Cn1c2ccccc2c2cc(/C=C(\NC(=O)c3ccccc3)C(=O)O)ccc21,9.22%
4,Cc1cccc(C(=O)NCC2CCN(C(=O)c3cccc(C)c3)CC2)c1,-51.2%
5,Cc1sc2ncnc(N3CCN(S(=O)(=O)c4ccccc4)CC3)c2c1C,-18.6%
6,CC(C)(C)N1[C@@H](CC(=O)O)c2cc(C(F)(F)F)ccc2S1(=O)=O,11.2%
7,N#C/C(=C\c1c(N2CCC(C(N)=O)CC2)nc2ccccn2c1=O)S(=O)(=O)c1ccccc1,-4.45%
8,c1ccc2c(c1)CC/C2=N/Nc1nc2ccccc2[nH]1,9.49%
9,O=C(NCc1ccc2c(c1)OCO2)C1CCN(Cc2cnn(-c3ccccc3)c2-n2cccc2)CC1,-49.2%
10,CSc1cccc(CN2CCN(Cc3ccc(F)c(F)c3)C(CCO)C2)c1 (centres unmarked),-69.5%
11,COc1cccc(CN2CCN(Cc3c(C)nn(C(C)C)c3C)CC2CCO)c1 (centres unmarked),-2.68%
12,COc1ccc(-n2ncc3c(N4CCc5ccccc54)ncnc32)cc1,0.927%
13,CCCN1CCN(S(=O)(=O)c2cn(C)nc2C)CC1,22%
14,Cc1cccc(CC2SC(N3CCN(c4ccccc4)CC3)=NC2=O)c1 (centres unmarked),-53.5%
15,Cc1ccc2nc(N(CCN(C)C)C(=O)c3cc(Cl)sc3Cl)sc2c1.Cl,7.55%
16,CN1CCN(S(=O)(=O)c2ccc(Nc3ccc(F)cc3)c([N+](=O)[O-])c2)CC1,-51.3%
17,COc1ccc(N2CC(C(=O)Nc3nc(-c4ccccc4)c(C(C)=O)s3)CC2=O)c(OC)c1 (centres unmarked),-0.242%
18,Cc1cc(C(=O)COC(=O)c2cccn2C)c(C)n1Cc1ccco1,21.4%
19,CNC(=O)c1ccsc1NC(=O)C1CCCN1S(=O)(=O)c1cccs1 (centres unmarked),7.6%
20,CCc1cc(=O)oc2cc(C)cc(OCC(=O)NCc3cccnc3)c12,-31.5%
21,O=C(CN1CCCC1)N1CCCc2c1c(=O)oc1ccc(OCc3ccccc3)cc21,-65.6%
22,O=C(NCC1CCN(S(=O)(=O)c2ccccc2)CC1)Nc1ccc(F)cc1F,-4.47%
23,N#CCCn1cc(C(=O)Nc2ccc(C(=O)O)cc2)c(-c2ccc([N+](=O)[O-])cc2)n1,23.2%
